Screening results deposited in PubChem BioAssay by ICCB-Longwood Screening Facility, Harvard Medical School.
RVFV N-RNA FP – RVFV nucleocapsid-RNA interaction inhibition; P21700; RVFV N-RNA binding, fluorescence polarization; stronger effect = lower value; % bound, % (concentration not given with the values); 20,000 compounds, 0.1% hits; AID 651828; in the data active means % bound below about 75%
Target sequence (P21700 whole entry, looked up): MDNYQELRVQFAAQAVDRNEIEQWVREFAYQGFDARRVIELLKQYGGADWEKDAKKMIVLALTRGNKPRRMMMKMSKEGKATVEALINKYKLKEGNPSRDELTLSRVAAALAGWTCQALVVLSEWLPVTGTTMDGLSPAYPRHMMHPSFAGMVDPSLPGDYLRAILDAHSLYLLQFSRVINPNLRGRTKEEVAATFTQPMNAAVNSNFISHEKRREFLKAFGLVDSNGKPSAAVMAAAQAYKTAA
Hits are given with their value; . = inactive; ! = not active in a repeat. Only a selection was taken, and hits are over-represented in it overall.

SMILES	RVFV N-RNA FP
CCCC(=O)Nc1nc2ccc(N)cc2s1	.
CCCN1CCC2(CC1)C1CN(CCC)CC=C1C(C#N)=C(N)C2(C#N)C#N (centres undefined)	54.4
CC(C)(C)CC(=O)NC(=S)NC1CCCCC1	.
C=CCN=Cc1c(O)[nH]c2ccccc12	.
Cc1csc2nc(O)c(C(=O)NCCN(C)C)c(=O)n12	.
Clc1ccc2nc(N3CCCC3)nc(-c3ccccc3)c2c1	.
O=C(CN1CCOCC1)N/N=C/c1ccccc1	.
CC1CCN(CC(=O)NCc2ccccc2)CC1	.
CC(C)=NNc1nc2ccccc2[nH]1	.
CCN(CC)Cc1c(O)ccc2c1O/C(=C\c1ccc(C(=O)OC)cc1)C2=O	.
COC(=O)c1sccc1NC=C(C#N)C#N	.
NC(CO)C(=O)NNCc1ccc(O)c(O)c1O (centres undefined)	.
CCCN1C(=O)/C(=C/c2c(N3CCCC3)nc3ccccn3c2=O)SC1=S	.
O=C(NCCN1CCCCC1)c1ccc(-c2ccccc2)cc1	.
Cc1cc(C)c2nc(C(F)(F)F)nc(N3CCN(Cc4ccccc4)CC3)c2c1	.
O=C(NCC(F)(F)F)OCc1ccc(F)cc1	.
OCCN=Cc1[nH]c2ccccc2c1O	54.9
CC1CCN(Cc2c(O)ccc3c2O/C(=C\c2ccccc2)C3=O)CC1	56.5
O=C1Nc2ccccc2C1C1(O)C(=O)Nc2ccc(F)cc21 (centres undefined)	.
O=C(CCCN1CCC(O)(c2ccc(Cl)cc2)CC1)c1ccc(F)cc1	.
CC(C)(C)CC(C)(C)NCc1ccccc1OCC(N)=O	.
NC(=O)CSc1ccc2ccccc2c1	.
CC(C)C(=O)Nc1cccc(C(=O)Nc2ccccc2)c1	.
C=CCn1c(CC(C)C)nnc1SCC(=O)Nc1ccc(Cl)cc1	.
CCc1ccc(Nc2nc(Nc3ccc(OC)c(OC)c3)nc(N3CCOCC3)n2)cc1	.
SMILES	RVFV N-RNA FP
Cc1ccc(OCC(=O)Nc2ccccc2C(=O)N(C)C)cc1	.
Cc1ccc(N2CC(NC(=O)OCCN(C)C)CC2=O)cc1 (centres undefined)	.
CCCCC(=O)Nc1ccc(C(=O)NCc2ccc(S(N)(=O)=O)cc2)cc1	.
CCc1cccc(NC(=O)/C=C/c2ccco2)c1	.
O=c1[nH]c(-c2ccc3c(c2)OCO3)nc2ccccc12	.
C/C=N/N=C1/NC(=O)C(CC(=O)Nc2cccc(C)c2C)S1 (centres undefined)	.
Cc1ccc(N2C(=O)c3cccc4c(N5CCN(C)CC5)ccc(c34)C2=O)c2cccnc12	54.7
O=C1CCCC(=O)C1C1c2ccccc2Oc2ccc(F)cc21 (centres undefined)	.
CCCC(=O)C1C(=O)C=C(C)OC1=O (centres undefined)	.
c1ccc(CN2CCN(Cc3ccccc3)C2c2ccc[nH]2)cc1	.
Clc1ccc2c(c1)NNc1nncn1-2	.
Nc1nc(CSc2nc3ccccc3o2)cs1	.
O=C(CCCN1CCC2(CC1)C(=O)NCN2c1ccccc1)c1ccc(F)cc1	56.0!
NC(CO)C(=O)N/N=C/c1ccc(O)c(O)c1O (centres undefined)	50.6
COc1ccc(CN2CCCCC2CO)cc1Br (centres undefined)	.
CN=c1nc(-c2ccccc2)n(-c2ccccc2)s1	49.7
CC1(C)OC(=O)C(=Cc2cc3ccccc3o2)C(=O)O1	.
Cc1ccccc1CN1C(=O)C(O)(CC(=O)/C=C/c2ccco2)c2ccccc21 (centres undefined)	.
CCCCCSc1ncnc2nc[nH]c12	.
O=S(=O)(Cc1ccc(Br)cc1F)c1cccs1	.
Cc1cccc(NC(=O)c2cccc(C)c2)c1	.
COc1ccc(-c2ccc(C#N)c(SCC#N)n2)cc1OC	.
CCC(CC)C(=O)Oc1coc(CSc2nc(C)cs2)cc1=O	.
COc1cc(/C=C2\SC(=O)N=C2N)ccc1O	.
Oc1ccc2nnc3c(Br)cnn3c2c1	41.1
SMILES	RVFV N-RNA FP
O=C(O)c1ccc2c3c(cccc13)C(=O)N(c1ccccc1O)C2=O	.
O=C(Nc1ccccc1C(F)(F)F)c1ccco1	.
O=C(CSc1ccccc1)N/N=C/c1ccccc1O	.
CCc1ccccc1NNC(N)=S	.
CCCc1cc(=O)n(CC(=O)N2CCCc3ccccc32)c(-n2nc(C)cc2C)n1	.
COc1cc(SC)ccc1C(=O)Nc1cccc(-c2nncn2C)c1	.
COc1cccc2c1OC(c1ccco1)N1N=C(c3ccccc3)CC21 (centres undefined)	.
O=C1c2cccc3c(Cl)ccc(c23)C(=O)N1c1ccccn1	.
